Our source for the binding signal values is publication PMC8384837, “Expanding the binding specificity for RNA recognition by a PUF domain”.

What all share (test): yeast three-hybrid, YBZ-1, SC-Leu-His + 0.5 mM 3-AT, 4 days
What all share (settings): tags: N-Gal4 AD-HA kept; label: inside an RPR1-promoter hybrid RNA with tandem MS2 sites; ssRNA

In experiment [1] the target is PUM1 PUF domain R7-SRP (Homo sapiens, UniProt Q14671 828-1176, N1080R;E1083P). In outline:
(§1)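 Sequencing with Illumina followed PCR amplification of the repeat regions from transformants grown four days on SC-Leu (input) or SC-Leu-His + 0.5 mM 3-AT (selection). The transformants were strain YBZ-1 with a LexA–MS2 coat fusion and a HIS3 reporter, carrying Pumilio-1 PUF domain libraries and matching RNA elements. The interaction score is the log change in variant frequency from input to selection, computed in log2 with a pseudocount of 1 for absent variants.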

In experiment [2] the target is PUM1 PUF domain R5-RHD (Homo sapiens, UniProt Q14671 828-1176, C1007R;R1008H;Q1011D). In outline:
as §1

For experiment [3], the target named is PUM1 PUF domain R8-PYA (Homo sapiens, UniProt Q14671 828-1176, N1122P;Q1126A). In outline: as §1
Experiment [4] concerns the target PUM1 PUF domain R4-RHS (Homo sapiens, UniProt Q14671 828-1176, N971R;Q975S). In outline:
as §1

Experiment [5] deals with PUM1 PUF domain R3-IYG (Homo sapiens, UniProt Q14671 828-1176, C935I;R936Y;Q939G). The procedure, abridged:
as §1

Experiment [6] deals with T1, PUM1 PUF domain R6-TFC (Homo sapiens, UniProt Q14671 828-1176, N1043T;Y1044F;Q1047C).
T1 sequence: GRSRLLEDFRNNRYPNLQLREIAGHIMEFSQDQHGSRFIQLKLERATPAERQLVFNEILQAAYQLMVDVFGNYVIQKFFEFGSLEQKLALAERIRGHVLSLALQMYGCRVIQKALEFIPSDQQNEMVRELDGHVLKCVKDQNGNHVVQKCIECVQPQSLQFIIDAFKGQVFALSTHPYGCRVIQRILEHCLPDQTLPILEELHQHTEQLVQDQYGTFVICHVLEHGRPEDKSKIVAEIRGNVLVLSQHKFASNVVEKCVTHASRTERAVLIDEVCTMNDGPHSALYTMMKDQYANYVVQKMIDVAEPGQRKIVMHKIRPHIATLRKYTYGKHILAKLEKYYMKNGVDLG
In outline: as §1

The target in experiment [7] is PUM1 PUF domain R1-TIE (Homo sapiens, UniProt Q14671 828-1176, S863T;R864I;Q867E). In outline:
as §1

For experiment [8], the target named is PUM1 PUF domain R8-FHR (Homo sapiens, UniProt Q14671 828-1176, N1122F;Y1123H;Q1126R). In outline:
as §1

Take “GGCUAGAACUAGUGGAUCCCCCGGCGCCCGGCGGCUCGAGCCCGGGUAAGUUUAAAUAGUCUGCAUGCCGCCGGGCGCCAUGCCUGCAGGUCGACUCUAGAAAACAUG”: the binding signal in experiment [1] was 3.52 log2 enrichment (interaction score).

Take “GGCUAGAACUAGUGGAUCCCCCGGCGCCCGGCGGCUCGAGCCCGGGUAAGUGUGAAUAGUCUGCAUGCCGCCGGGCGCCAUGCCUGCAGGUCGACUCUAGAAAACAUG”: the binding signal in experiment [2] was 5.63 log2 enrichment (interaction score). For the sequence “GGCUAGAACUAGUGGAUCCCCCGGCGCCCGGCGGCUCGAGCCCGGGUAAGUGUAAAUAGUCUGCAUGCCGCCGGGCGCCAUGCCUGCAGGUCGACUCUAGAAAACAUG”, the binding signal in experiment [3] is 2.27 log2 enrichment (interaction score); in experiment [4], 2.87 log2 enrichment (interaction score); in experiment [5], 4.83 log2 enrichment (interaction score). “GGCUAGAACUAGUGGAUCCCCCGGCGCCCGGCGGCUCGAGCCCGGGUAAGUGAAAAUAGUCUGCAUGCCGCCGGGCGCCAUGCCUGCAGGUCGACUCUAGAAAACAUG”: the binding signal in experiment [6] was 5.07 log2 enrichment (interaction score). On to “GGCUAGAACUAGUGGAUCCCCCGGCGCCCGGCGGCUCGAGCCCGGGUAAGUGUACAUAGUCUGCAUGCCGCCGGGCGCCAUGCCUGCAGGUCGACUCUAGAAAACAUG”, for which the binding signal in experiment [4] is 2.12 log2 enrichment (interaction score).

Turning to “GGCUAGAACUAGUGGAUCCCCCGGCGCCCGGCGGCUCGAGCCCGGGUAAGUGUAAAUUGUCUGCAUGCCGCCGGGCGCCAUGCCUGCAGGUCGACUCUAGAAAACAUG”, in experiment [7], the binding signal was 4.28 log2 enrichment (interaction score).

As to “GGCUAGAACUAGUGGAUCCCCCGGCGCCCGGCGGCUCGAGCCCGGGUAAGUGUAACUAGUCUGCAUGCCGCCGGGCGCCAUGCCUGCAGGUCGACUCUAGAAAACAUG”, in experiment [5], the binding signal is 0.48 log2 enrichment (interaction score). In the case of “GGCUAGAACUAGUGGAUCCCCCGGCGCCCGGCGGCUCGAGCCCGGGUAAGCGUAAAUAGUCUGCAUGCCGCCGGGCGCCAUGCCUGCAGGUCGACUCUAGAAAACAUG”, the binding signal in experiment [8] was 3.71 log2 enrichment (interaction score).
